Shiga inhibitor: blocks Shiga toxin action in Vero cells. actives 9.2% (n = 290,000). Vero cells, Shiga toxin protein synthesis inhibition reporter. AID 2315. inhibition, % at 38.7 µM; in the data active = inhibition mostly above about 28%, no sharp cut-off; inactive = mostly below about 43%; also: 0% is about no effect
NS1 function inh: inhibitors of influenza NS1 protein function; AID 2326; Potency, µM (top dose mostly 46.1 µM), for the others: at the highest dose activity, positive = more growth; actives 0.4% (n = 270,000); calls by dose curve; also: potency is read from the fitted curve at half-maximal effect; actives are rising curves; nearly all actives have a fitted effect of over 50% in size
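Recovery from NS1-induced slow growth read by OD600 in budding yeast switched to galactose assay medium (pH 6.0, -URA) at 1:100 dilution. Compound 23 nl per well; the matching strain lacking NS1 serves as control.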
Pf growth 96h: P. falciparum growth inhibition at 96 hour, primary screen for plastid delayed-death inhibitors; actives 6.9% (n = 320,000); Potency, µM (highest dose often 28.7 µM), for inactives: top-dose activity change, negative = inhibition, most hits filed as inhibitors; P. falciparum luciferase reporter growth, 96 h; also: potency is read from the fitted curve at half-maximal effect; % is scaled to controls: 0 for no effect and ±100 for the full control effect
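Infected RBCs, 2% Hct / 0.05% parasitemia final; luciferase-reporter P. falciparum; cpd 96 h, 37 C, 5% CO2; luciferase detection reagent; luminescence.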
CHX counter: affects cycloheximide protein synthesis inhibition readout, counter-screen; cell reporter, cycloheximide protein synthesis inhibition counterscreen; max response, %; actives 12% (n = 300,000); in the data active = max response mostly above about 13%, no sharp cut-off; inactive = mostly below about 14%; also: read at 38.3 µM for the half of the compounds with a filed dose; 0% is about no effect
Pf growth 48h: inhibits P. falciparum growth in the first generation, 48 h. AID 504832. Potency, µM (doses to about 28.7 µM), inactives show at the highest dose activity change, negative = inhibition, most hits filed as inhibitors. P. falciparum luciferase growth in erythrocytes, 48 h. actives 5.9% (n = 310,000); also: potency is read from the fitted curve at half-maximal effect; % is scaled to controls: 0 for no effect and ±100 for the full control effect
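Read-out is firefly luciferase luminescence from an integrated reporter in P. falciparum, so falling signal marks reduced parasite growth. Infected erythrocytes were at 2% hematocrit and 0.1% parasitemia (final) in Albumax-supplemented RPMI 1640.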
Numbers without * were called inactive; ? = inconclusive; . = not tested or not shown. Most compounds without a hit are left out; they make up all but 21% or so of the library. Unless noted, calls follow the shape of the dose curve; as a rule, active = well fitted inhibition curve with a large enough effect; inconclusive = small, poorly fitted or top-dose-only effect, or another doubt; inactive = no such curve, though single readings can be large or run the other way.

SMILES	Shiga inhibitor	NS1 function inh	Pf growth 96h	CHX counter	Pf growth 48h
CCc1ccc(-c2cc(C)no2)cc1S(=O)(=O)N1CCN(c2ccccc2)CC1	-6.1	12.1%	3.3%	-1.0	?
Cc1nc(NC(=O)c2ccc3c(c2)OCO3)ccc1Br	55.4*	-2.5%	21.5%	46.0*	132.6%
CCCCN(Cc1nc2ccccc2c(=O)[nH]1)C(=O)COc1ccc(F)cc1Cl	.	.	3.7µM*	.	2.62µM*
O=C(C1CC(c2ccc(F)cc2)=NO1)N1CCCc2ccccc21 (centres undefined)	17.3	-8.0%	2.08µM*	-0.2	20.1%
O=C(Cn1ncc2c(=O)oc3ccccc3c21)NCC1CCCO1 (centres undefined)	-13.7	5.2%	?	-2.9	5.1%
CCC1CCCCN1C(=O)CSc1nc(N)cc(N)n1 (centres undefined)	5.5	1.7%	-16.7%	2.2	2.0%
CC1CC(C)CN(C(=O)CCNC(=O)Cn2ccc3ccccc3c2=O)C1 (centres undefined)	32.9	8.1%	?	-5.1	4.9%
Cc1cnc(NC(=O)CC(C)c2ccccc2)s1 (centres undefined)	59.6*	-4.4%	29.9%	28.4*	3.7%
Cc1ccc(CN2CC(C(=O)NCC(=O)Nc3c(C)cccc3C)CC2=O)cc1 (centres undefined)	.	.	72.2%	.	-2.2%
COc1ccc(N2CCN(C(=O)CCc3ccccc3OC)CC2)cc1	4.7	-7.6%	-14.2%	-3.0	.
Cc1c(C#N)c2ccccc2n1CC(=O)NC(C)c1ccccc1 (centres undefined)	-8.1	-3.3%	.	-0.6	2.94µM*
C=C(C)COc1ccc(-c2n[nH]c(C)c2-c2ccc(Br)cc2)c(O)c1	-4.0	-75.6%	?	-2.4	?
Cc1ccc(/C=N/NC(=O)CSc2nc3ccccc3s2)o1	25.5	14.1%	31.6%	12.2*	19.8%
CC(=O)NCCC(=O)Nc1cc(S(=O)(=O)N2CCCCC2)ccc1Oc1ccccc1	-8.9	5.7%	?	-4.3	21.9%
Oc1c(C=Nc2cccnc2)sc2ccccc12	95.0*	-19.2%	-6.5%	50.3*	9.0%
COC(=O)c1cccc(NC(N)=S)c1	31.0	7.0%	-7.4%	-2.2	0.3%
Cc1ccc(C2NC(=O)NC3=C2CCc2ccccc23)cc1 (centres undefined)	70.6*	-8.3%	3.7%	57.2*	117.4%
O=C(/C=C/c1ccccc1)Nn1cnnc1	-25.8	2.2%	14.7µM*	-3.2	31.5%
CN1CCN(C(=O)/C=C/c2ccc(Cl)c(Cl)c2)CC1	29.8	5.7%	0.0%	36.7*	42.3%
Cc1nc2nc(-c3cccs3)cn2nc1C	54.1	-13.6%	168.7%	30.9*	185.6%
COc1ccccc1NC(=S)NCCSc1ccc(Cl)cc1	-13.8	-0.5%	?	-0.9	-18.7%
CCCOC(=O)c1ccc(Nc2cc(C)nc3ncnn23)cc1	12.1	-16.0%	-18.7%	-0.8	8.28µM*
O=C(O)C(Oc1ccc2cc(-c3ccc(Cl)cc3)c(=O)oc2c1)c1ccccc1 (centres undefined)	-4.0	?	268.4%	-2.8	9.0%
CC(C)(C)NCC(O)COc1ccccc1C(=O)CCc1ccccc1 (centres undefined)	-14.8	-2.3%	?	-4.4	.
COc1ccc(CNc2ccccc2)cc1Br	14.6	-2.5%	?	11.4	10.5%
SMILES	Shiga inhibitor	NS1 function inh	Pf growth 96h	CHX counter	Pf growth 48h
CCN(CC)S(=O)(=O)c1ccc(N2CCOCC2)c(NC(=O)C(C)(C)C)c1	-4.1	-66.1%	?	6.2	75.4%
O=C(CN1CCN(c2ccccn2)CC1)Nc1cccc(F)c1	139.8	1.0%	9.0%	-2.6	?
COC(=O)C1=C(c2c(C)noc2C)C[C@@H]2CC[C@H]1N2C(=O)NCc1ccc(F)cc1	.	.	20.3%	.	28.3%
COCCSc1nnc(NC(=O)C(C)(C)C)s1	110.7*	0.0%	480.6%	59.5*	143.1%
O=C(CSc1ccccn1)Nc1cccc(S(=O)(=O)N2CCCC2)c1	.	.	?	.	-28.6%
Cc1nn(C)c(C)c1CCC(=O)N1CCCC(C(=O)c2cccc(OC(C)C)c2)C1 (centres undefined)	40.3	-3.7%	?	12.2	-1.9%
COC1CCCCC1Nc1ccc(C)c(C)c1 (centres undefined)	10.0	-7.0%	2.08µM*	-2.8	-5.7%
O=C(Nc1ccc(Br)cc1)C1CCCC1	5.9	-16.3%	9.3%	5.9	18.0%
COc1ccc(NC(=S)N(CCCN2CCOCC2)Cc2cn(C)c3ccccc23)cc1OC	-11.3	12.8%	4.15µM*	-4.4	?
O=C(Nc1cccnc1)c1ccc(F)cc1	-8.4	-4.1%	9.1%	-3.3	17.7%
CC(=O)c1ccc(S(=O)(=O)NCCC(=O)NC(C)c2ccncc2)cc1 (centres undefined)	.	.	-8.3%	.	-19.4%
Cc1ccc(C)c(-c2csc(Nc3ncccn3)n2)c1	12.2	21.2%	-0.8%	-0.6	-0.5%
Cn1ccsc1=NC(=O)c1ccc(OC(F)(F)F)cc1	82.6*	-22.0%	80.4%	35.9*	46.8%
NC(=O)COc1ccc2cc(-c3ccccc3)c(=O)oc2c1	62.1*	9.1%	27.1%	31.9*	60.0%
COC(=O)c1sc2ccccc2c1NC(=O)c1ccc(S(=O)(=O)N2CC(C)CC(C)C2)cc1 (centres undefined)	-10.9	4.5%	-15.0%	-1.4	-10.3%
CCn1c(SCC(=O)Nc2ccc(C(C)=O)cc2)nc2ccccc21	107.1*	11.4%	.	41.8*	63.1%
O=C(Nc1ccc2ccccc2c1)c1onc2c1CCCC2	63.7*	-8.0%	-0.5%	28.3*	-12.6%
COc1cccc(NS(=O)(=O)c2ccc3[nH]cc(C(=O)NC4CC4)c(=O)c3c2)c1	-0.5	7.8%	?	-2.1	?
COc1cccc(-c2n[nH]c3c2CCC3)c1	52.5	.	94.9%	21.6*	?
COc1ccc(NC(=O)CN(C)CC(=O)c2[nH]c(C)c(C(C)=O)c2C)cc1	.	.	0.6%	.	?
CCc1ccc(NC(=O)c2noc(C(C)C)c2[N+](=O)[O-])cc1	150.6*	.	14.2%	47.6*	?
CCN(CC(=O)Nc1c(F)cccc1F)C(=O)CNC(=O)c1ccco1	.	.	16.2%	.	17.0%
CCOC(=S)SCc1cn2cccc(C)c2n1	4.7	.	13.7%	23.9*	14.9%
COc1ccc(NC(=O)c2cnc(SC)nc2)cc1	41.4	-8.0%	135.8%	31.6*	31.9%
CCOC(=O)C(=O)NC(C)CCc1ccccc1 (centres undefined)	2.9	10.5%	-12.3%	-0.7	3.9%
Cc1[nH]c2ccccc2c1/C=N/Nc1nncn1N	112.0*	0.7%	?	54.9*	60.5%
Cc1ccc(C)n1-c1cc([N+](=O)[O-])ccc1-n1ccnc1	-2.3	-1.2%	?	0.7	11.7µM*
O=C(Nc1cccnc1)c1cnc2ccccc2n1	69.7*	-15.0%	?	12.7*	63.8%

Screens (PubChem)
